According to PubChem BioAssay (NCI):
This is part of a sample that, as a whole, favours compounds with a hit. Of some 83,000 tested, about 20% had one in any assay.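 Plates (96-well) were seeded with cells, treated with compound at one concentration, and incubated for 48 hours before percent growth was determined.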 Unmarked numbers belong to inactive results. The source made the active and inactive calls. The calls were made as follows: active = growth percent below 10; inactive = the rest.

What was measured:
Test in all cases: NCI-60 one-dose screen, 48 h (100 = growth as untreated, 0 = no growth, -100 = all killed)
Conditions in all cases: 10 µM unless noted
[1] = test system: NCI-H226 lung
[2] = test system: NCI-H322M lung
[3] = test system: HOP-62 NSCLC
[4] = test system: NCI-H460 lung
[5] = test system: HOP-92 NSCLC
[6] = test system: NCI-H522 lung
[7] = test system: A549/ATCC NSCLC
[8] = test system: 786-0 renal
[9] = test system: COLO 205 colon
[10] = test system: DU-145 prostate
[11] = test system: K-562 leukemia
[12] = test system: MALME-3M melanoma
[13] = test system: MDA-MB-231 breast
[14] = test system: RXF 393 renal
[15] = test system: SF-268 CNS
[16] = test system: SF-295 CNS
[17] = test system: SF-539 CNS
[18] = test system: UACC-257 melanoma
[19] = test system: M14 melanoma

Compound	growth [1]	growth [2]	growth [3]	growth [4]	growth [5]	growth [6]	growth [7]	growth [8]	growth [9]	growth [10]	growth [11]	growth [12]	growth [13]	growth [14]	growth [15]	growth [16]	growth [17]	growth [18]	growth [19]
COc1ccc(-c2cc(-c3ccc(Cl)cc3)c(C#N)c(=O)n2Cc2ccc(C(=O)Nc3ccccc3N)cc2)cc1	81.2%	89.3%	71.6%	94.6%	54.1%	53.9%	109%	90.3%	95.8%	101%	46.2%	74.1%	67.2%	54.5%	73.4%	61.1%	74%	105%	81.5%
CCCCNC(=O)Oc1ccc(/C(=C(/C)Cc2ccc(OC)cc2)c2ccc(OCCN3CCCC3)cc2)cc1	94.7%	81.6%	79.1%	17.7%	49%	55.5%	48.7%	59.8%	-57.4% (active)	80.1%	-27.8% (active)	58.8%	69%	57%	71.8%	69.7%	86.1%	43.1%	-64.6% (active)
CCOC(=O)n1ccn(C)c1=S	109%	89.1%	60.5%	113%	104%	84.6%	101%	90.6%	31.9%	112%	103%	102%	117%	115%	106%	92%	95.7%	97.3%	97%
COCCNC(=O)Nc1ccc2nc(-c3cccs3)c(-c3cccs3)nc2c1	92.8%	98.6%	101%	88.7%	80.8%	76.6%	87.5%	96.9%	107%	96.2%	83.3%	94.8%	92.3%	82.5%	102%	78.6%	85.6%	103%	103%
O=[N+]([O-])c1cccc(-c2nc3cc4nc5ccccc5[nH]c4cc3n2)c1	105%	97.7%	95.7%	112%	113%	92.6%	92.6%	91.9%	114%	106%	90.9%	113%	110%	115%	98.2%	100%	106%	98.3%	103%
